# Laboratory results reported in PubChem BioAssay.
# Where “and” joins values, the source holds several entries; their conditions need not be identical. Identical values can stand only once. Inconclusive results are not listed. For some of these results: Results with a measured potency or affinity are listed apart. Some of the results follow. Calls of active or inactive are those of the source.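 The calls were made as follows, unless noted: active = GFP response above 150% of the DMSO level; inconclusive = fewer than 70 events counted for a yeast strain; inactive = the rest.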
# Legend:
# [1] = target: Cell division control protein 42 homolog (Homo sapiens) (UniProt P60953); assay: activated mutant Cdc42 GTP-binding inhibitors, dose response, biochemical, multiplex bead flow cytometry, Bodipy-FL-GTP (AID 1333;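 active = fitted half-maximal concentration within the tested dose range, moderate curve steepness, a statistically real signal drop, and little compound fluorescence or tag-binding interference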)
# Cell division control protein 42 homolog (Homo sapiens), sequence (P60953 whole entry, looked up): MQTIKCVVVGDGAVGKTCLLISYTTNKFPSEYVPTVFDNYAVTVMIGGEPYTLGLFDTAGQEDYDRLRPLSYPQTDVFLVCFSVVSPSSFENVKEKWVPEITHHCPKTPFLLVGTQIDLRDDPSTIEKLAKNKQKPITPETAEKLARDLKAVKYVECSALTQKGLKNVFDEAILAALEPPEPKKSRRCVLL
# [2] = target: Cell division control protein 42 homolog (Homo sapiens) (UniProt P60953); assay: wildtype Cdc42 GTP-binding inhibitors, dose response, biochemical, multiplex bead flow cytometry, Bodipy-FL-GTP (AID 1334;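 active = fitted half-maximal concentration within the tested range, moderate curve steepness, significant signal drop, and little compound fluorescence or bead-linkage interference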); settings: bead-based flow cytometry, Bodipy-FL-GTP binding to GST-Cdc42; at 100 µM (top of the series) unless noted
# [3] = target: GTPase HRas (Homo sapiens) (UniProt P01112); assay: inhibitors of GTP binding to wildtype Ras, dose response, biochemical, multiplex bead flow cytometry (AID 1335;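 active = fitted half-maximal concentration within 10 nM to 100 µM, steepness 0.5 to 2, significant signal drop, low assay interference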); settings: bead-based flow cytometry, Bodipy-GTP binding to GST-Ras; at 100 µM (top of the series) unless noted
# GTPase HRas (Homo sapiens), sequence (P01112 whole entry, looked up): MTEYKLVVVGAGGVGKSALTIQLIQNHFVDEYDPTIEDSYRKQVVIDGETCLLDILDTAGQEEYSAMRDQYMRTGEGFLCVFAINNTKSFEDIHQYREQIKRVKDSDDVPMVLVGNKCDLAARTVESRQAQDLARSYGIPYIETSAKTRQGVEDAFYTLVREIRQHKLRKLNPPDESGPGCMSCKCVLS
# [4] = tested on: Ras-related protein Rab-7a (dog), GTP binding; assay: Rab7 GTP binding inhibitors, potency, dose response, biochemical, wildtype, multiplex bead flow cytometry (AID 1336; call rule not given here)
# [5] = target: Ras-related C3 botulinum toxin substrate 1 (Homo sapiens) (UniProt P63000); assay: wildtype Rac1 GTP binding inhibitors, dose response, biochemical, multiplex bead flow cytometry (AID 1340;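 active = dose curve with midpoint inside tested range, moderate steepness, plateau gap beyond fit error, low compound glow and bead-link interference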); settings: GST-Rac1 beads, Bodipy-FL-GTP binding; at 100 µM (top of the series) unless noted
# [6] = target: GTPase HRas (Homo sapiens) (UniProt P01112); assay: activated Ras mutant GTP binding inhibitors, dose response, biochemical, multiplex bead flow cytometry (AID 1341;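 active = dose-response curve with midpoint inside the tested range, moderate steepness, significant amplitude and little compound fluorescence or bead-attachment interference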;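 also: GST-tagged constitutively activated Ras mutant immobilized on beads and multiplexed with other GTPases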)
# [7] = RPL19A-GFP modulators, yeast TOR pathway, confirmation, cell-based, S. cerevisiae, flow cytometry, cherry picks, mother/daughter gates (AID 2270;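 active = GFP response below 50% of the DMSO control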); settings: S. cerevisiae RPL19A-GFP strain, 3 h, at 10 µM, stronger effect = lower value, 100 = same GFP as DMSO wells
# [8] = LAP4-GFP expression modulators in yeast, confirmation, cell-based, cherry picks, flow cytometry, mother/daughter gates (AID 2271;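 active = GFP response above 150% of the DMSO control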;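 also: ratio of sample to DMSO plate mean so 100% equals DMSO level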); settings: S. cerevisiae LAP4-GFP strain, 3 h, at 10 µM, stronger effect = higher value, 100 means same as DMSO control
# [9] = modulators of MEP2-GFP levels in yeast, confirmation, S. cerevisiae, flow cytometry GFP, cherry picks (AID 2272;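 active = GFP response above 150% of the DMSO control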;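 also: ratio of well signal to plate DMSO mean so 100% equals DMSO level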); settings: S. cerevisiae MEP2-GFP strain, 3 h, at 10 µM, stronger effect = higher value
# [10] = AGP1-GFP expression modulators, hit retest, confirmation, cell-based, flow cytometry, S. cerevisiae, cherry picks (AID 2273);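 also: median GFP channel fluorescence over the whole cell population gate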; settings: S. cerevisiae AGP1-GFP strain, 3 h, at 10 µM
# [11] = modulators of CIT2-GFP expression in yeast, confirmation, S. cerevisiae, GFP fusion, cherry picks, mother/daughter gates (AID 2274); settings: S. cerevisiae CIT2-GFP strain, flow cytometry, 3 h, at 10 µM, stronger effect = higher value
# [12] = compound autofluorescence in yeast s288c, dose response, artefact control for yeast TOR pathway GFP screen, s288c strain (AID 2757;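 active = fluorescence span over the dose series, or activity score, above about 33, limit read from the data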;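 also: thousands of bead-calibrated equivalent soluble fluorophore molecules from median cell fluorescence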); settings: S. cerevisiae s288c, 520 nm autofluorescence, flow cytometry, 3 h; at 33 µM; stronger effect = higher value; zero means same as solvent-only cells
# [13] = yeast TOR pathway RPL19A-GFP modulators, primary screen, cell-based, S. cerevisiae, multiplex flow cytometry (AID 1862; in the data active = percent of DMSO control GFP below about 86%;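 also: lower values mimic rapamycin by blocking the RPL19A rise seen in DMSO cells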); settings: S. cerevisiae RPL19A-GFP strain, flow cytometry fluorescence, 3 h; at 10 µM; stronger effect = lower value
# [14] = modulators of MEP2-GFP levels in yeast, primary screen, S. cerevisiae, multiplex flow cytometry (AID 1867;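 active = GFP response, as percent of the DMSO control, above the screen-wide mean plus 3 SD, about 139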;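 also: median GFP channel fluorescence of barcode-gated MEP2-GFP cells measured by flow cytometry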); settings: S. cerevisiae MEP2-GFP strain, 3 h, at 10 µM, stronger effect = higher value, 100% means same as DMSO wells
# [15] = modulators of CIT2-GFP expression in yeast, primary screen, S. cerevisiae, GFP fusion, multiplex flow cytometry (AID 1870;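 active = percent response above a set limit, the screen-wide mean plus 3 SD, cut at about 130% in these data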;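 also: barcoded CIT2-GFP strain pooled with four other GFP strains with rapamycin as positive control; median GFP fluorescence per well over plate mean of DMSO wells so 100% = DMSO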); settings: 3 h, at 10 µM, stronger effect = higher value
# [16] = modulators of LAP4-GFP expression in yeast, primary screen, S. cerevisiae, multiplex flow cytometry (AID 1873;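 active = GFP signal, as percent of the solvent control, above the screen mean plus 3 SD, about 149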); settings: 3 h, at 10 µM, stronger effect = higher value
# [17] = modulators of AGP1-GFP expression in yeast TOR pathway, primary screen, cell-based, multiplex flow cytometry, S. cerevisiae (AID 1887;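 active = GFP signal above the screen-wide mean plus 3 SD, that is over about 124.5% of the solvent control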;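 also: AGP1-GFP fusion strain of S. cerevisiae within a five-strain barcoded multiplex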); settings: 3 h, at 10 µM, stronger effect = higher value
# [18] = inhibitors of CD8+ T cell-vesicle binding, pilot screen, LFA-1/ICAM-1 modulator project, MLPCN validation set, flow cytometry (AID 2523;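 active = response below a set limit, under 55% cells CD8-positive and vesicle-bound, and CD8 cells' 90th-percentile brightness under 279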;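 as to vesicle binding response: mean PE anti-B7-1 fluorescence of CD8+ cells relative to row control; 100% = QL9-loaded vesicles with DMSO vehicle in the same plate row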); settings: 2C mouse CD8+ T cells, at 7 µM, stronger effect = lower value; double positive events: measured here: CD8+/vesicle+ event percentage
# [19] = target: Integrin beta-1 (Homo sapiens) + Integrin alpha-4 (Homo sapiens) (UniProt P13612+P05556); assay: inhibition of HUTS-21 binding to VLA-4, pilot screen, VLA-4 allosteric modulator project, U937 cells, HUTS-21 mAb, flow cytometry, validation set (AID 2674;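 active = inhibition above 50%, about 3 SD of the validation set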;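 also: antibody binding induced by the VLA-4 ligand LDV present at three times its Kd; 0% = LDV ligand with antibody and no compound and 100% = antibody without LDV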); settings: HUTS-21 LIBS mAb binding, at 6.7 µM, stronger effect = higher value, binding induced by LDV ligand
# Integrin beta-1 (Homo sapiens) + Integrin alpha-4 (Homo sapiens), sequence (P05556 whole entry, looked up): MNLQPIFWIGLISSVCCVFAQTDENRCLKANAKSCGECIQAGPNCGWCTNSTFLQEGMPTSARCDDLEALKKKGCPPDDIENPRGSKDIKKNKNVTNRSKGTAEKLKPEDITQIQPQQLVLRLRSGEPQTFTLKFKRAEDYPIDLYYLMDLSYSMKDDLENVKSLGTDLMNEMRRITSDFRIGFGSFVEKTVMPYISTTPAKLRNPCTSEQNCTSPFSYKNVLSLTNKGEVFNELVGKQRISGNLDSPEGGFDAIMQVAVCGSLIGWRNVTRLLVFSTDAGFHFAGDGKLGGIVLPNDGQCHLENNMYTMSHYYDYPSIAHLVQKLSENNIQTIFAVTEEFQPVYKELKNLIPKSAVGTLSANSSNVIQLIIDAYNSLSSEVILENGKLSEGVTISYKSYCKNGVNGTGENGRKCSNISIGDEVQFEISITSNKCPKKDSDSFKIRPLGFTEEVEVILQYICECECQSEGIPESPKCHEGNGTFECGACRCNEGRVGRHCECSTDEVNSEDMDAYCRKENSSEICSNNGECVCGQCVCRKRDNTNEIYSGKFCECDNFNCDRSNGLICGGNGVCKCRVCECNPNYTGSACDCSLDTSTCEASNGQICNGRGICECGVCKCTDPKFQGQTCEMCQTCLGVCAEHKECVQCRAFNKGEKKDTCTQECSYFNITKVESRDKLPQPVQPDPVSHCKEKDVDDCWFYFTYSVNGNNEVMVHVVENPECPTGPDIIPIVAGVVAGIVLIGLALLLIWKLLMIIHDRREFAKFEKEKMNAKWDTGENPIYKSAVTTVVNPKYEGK
# Integrin beta-1 (Homo sapiens) + Integrin alpha-4 (Homo sapiens), sequence (P13612 whole entry, looked up): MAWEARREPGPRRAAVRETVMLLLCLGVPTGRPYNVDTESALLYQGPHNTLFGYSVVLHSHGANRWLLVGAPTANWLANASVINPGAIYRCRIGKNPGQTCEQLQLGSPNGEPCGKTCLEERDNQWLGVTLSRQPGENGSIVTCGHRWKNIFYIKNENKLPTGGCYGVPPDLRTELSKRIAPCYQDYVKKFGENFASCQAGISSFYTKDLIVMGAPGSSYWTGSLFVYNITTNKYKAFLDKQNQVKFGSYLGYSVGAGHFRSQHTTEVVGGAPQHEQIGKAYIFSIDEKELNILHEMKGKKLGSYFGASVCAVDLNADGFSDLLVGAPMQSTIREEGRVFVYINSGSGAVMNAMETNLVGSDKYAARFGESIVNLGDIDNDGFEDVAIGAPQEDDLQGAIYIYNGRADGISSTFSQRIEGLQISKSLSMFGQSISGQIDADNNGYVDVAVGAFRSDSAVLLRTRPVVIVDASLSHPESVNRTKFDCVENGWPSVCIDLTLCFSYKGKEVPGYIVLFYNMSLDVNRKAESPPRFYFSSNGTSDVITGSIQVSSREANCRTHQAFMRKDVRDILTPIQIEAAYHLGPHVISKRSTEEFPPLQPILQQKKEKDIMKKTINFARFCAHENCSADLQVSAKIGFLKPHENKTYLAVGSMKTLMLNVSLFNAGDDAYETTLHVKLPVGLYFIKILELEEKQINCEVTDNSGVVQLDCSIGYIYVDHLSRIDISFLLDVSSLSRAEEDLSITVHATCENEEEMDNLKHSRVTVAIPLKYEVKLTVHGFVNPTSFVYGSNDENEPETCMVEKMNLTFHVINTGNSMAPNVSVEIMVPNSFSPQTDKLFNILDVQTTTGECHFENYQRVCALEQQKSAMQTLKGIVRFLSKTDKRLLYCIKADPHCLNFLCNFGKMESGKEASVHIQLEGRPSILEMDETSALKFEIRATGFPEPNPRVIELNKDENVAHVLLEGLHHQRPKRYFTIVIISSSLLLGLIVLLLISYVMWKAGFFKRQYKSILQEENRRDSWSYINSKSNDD
# [20] = superoxide lowering in aged yeast cells, pilot screen, validation compound set (AID 2706;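 active = superoxide response below 65% of plate, a cut near 3 SD across the whole screen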;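 also: yeast exposed to compound for one week at 30 degrees C before staining; 100% = mean of all compound wells on the same plate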); settings: S. cerevisiae aging, superoxide DHE fluorescence; at 10 µM; stronger effect = lower value
# [21] = target: Beta-adrenergic receptor kinase 1 (Homo sapiens) (UniProt P25098); assay: GRK2 binders displacing RNA aptamer, biochemical, validation, human GRK2, bead flow cytometry (AID 488806;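 active = aptamer binding inhibition above 30%, about 3 SD of noise from non-fluorescent compounds; inactive = inhibition at or below 30%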); settings: bead-bound GRK2, FAM-aptamer displacement, at 10 µM, stronger effect = higher value
# [22] = target: Beta-2 adrenergic receptor (Homo sapiens) (UniProt P07550); assay: beta2AR agonists driving receptor internalization, pilot screen, cell-based, FAP fluorogen, flow cytometry, validation set (AID 504459;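 active = percent response above 42, roughly 3 SD of non-fluorescent test compounds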;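 also: agonist-driven loss of surface beta2AR via internalization measured by FAP dye flow cytometry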); settings: Am2.2-beta2AR cells, FAP surface receptor flow cytometry; at 10 µM; stronger effect = higher value
# Beta-2 adrenergic receptor (Homo sapiens), sequence (P07550 whole entry, looked up): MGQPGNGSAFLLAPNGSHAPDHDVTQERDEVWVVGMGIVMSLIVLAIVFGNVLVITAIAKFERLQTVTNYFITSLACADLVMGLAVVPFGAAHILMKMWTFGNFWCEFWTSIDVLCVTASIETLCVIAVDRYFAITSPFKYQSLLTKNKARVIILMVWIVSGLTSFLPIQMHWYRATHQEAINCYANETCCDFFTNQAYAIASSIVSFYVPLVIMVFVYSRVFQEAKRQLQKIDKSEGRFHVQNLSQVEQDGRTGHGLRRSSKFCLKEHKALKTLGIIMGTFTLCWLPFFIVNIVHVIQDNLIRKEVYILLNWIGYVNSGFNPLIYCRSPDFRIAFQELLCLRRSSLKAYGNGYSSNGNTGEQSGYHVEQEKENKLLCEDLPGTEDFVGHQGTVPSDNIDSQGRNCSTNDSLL
# [23] = target: AP-2 complex subunit beta (Homo sapiens) (UniProt P63010); assay: inhibitors of arrestin peptide binding to AP2, pilot screen, biochemical, validation set, GST-AP2 beads, flow cytometry (AID 504541;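 active = inhibition above 54%, about 3 SD of non-fluorescent compounds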;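 also: AP2 carries R879A mutation and is captured from E. coli lysate; bead-bound FITC arrestin peptide fluorescence measuring arrestin peptide binding to AP2; 0% = DMSO wells and 100% = excess unlabeled arrestin peptide control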); settings: FITC arrestin peptide, at 10 µM, stronger effect = higher value, AP2 beta2 appendage fragment, R879A mutant
# AP-2 complex subunit beta (Homo sapiens), sequence (P63010 whole entry, looked up, the tested form may be a part, one chain of several): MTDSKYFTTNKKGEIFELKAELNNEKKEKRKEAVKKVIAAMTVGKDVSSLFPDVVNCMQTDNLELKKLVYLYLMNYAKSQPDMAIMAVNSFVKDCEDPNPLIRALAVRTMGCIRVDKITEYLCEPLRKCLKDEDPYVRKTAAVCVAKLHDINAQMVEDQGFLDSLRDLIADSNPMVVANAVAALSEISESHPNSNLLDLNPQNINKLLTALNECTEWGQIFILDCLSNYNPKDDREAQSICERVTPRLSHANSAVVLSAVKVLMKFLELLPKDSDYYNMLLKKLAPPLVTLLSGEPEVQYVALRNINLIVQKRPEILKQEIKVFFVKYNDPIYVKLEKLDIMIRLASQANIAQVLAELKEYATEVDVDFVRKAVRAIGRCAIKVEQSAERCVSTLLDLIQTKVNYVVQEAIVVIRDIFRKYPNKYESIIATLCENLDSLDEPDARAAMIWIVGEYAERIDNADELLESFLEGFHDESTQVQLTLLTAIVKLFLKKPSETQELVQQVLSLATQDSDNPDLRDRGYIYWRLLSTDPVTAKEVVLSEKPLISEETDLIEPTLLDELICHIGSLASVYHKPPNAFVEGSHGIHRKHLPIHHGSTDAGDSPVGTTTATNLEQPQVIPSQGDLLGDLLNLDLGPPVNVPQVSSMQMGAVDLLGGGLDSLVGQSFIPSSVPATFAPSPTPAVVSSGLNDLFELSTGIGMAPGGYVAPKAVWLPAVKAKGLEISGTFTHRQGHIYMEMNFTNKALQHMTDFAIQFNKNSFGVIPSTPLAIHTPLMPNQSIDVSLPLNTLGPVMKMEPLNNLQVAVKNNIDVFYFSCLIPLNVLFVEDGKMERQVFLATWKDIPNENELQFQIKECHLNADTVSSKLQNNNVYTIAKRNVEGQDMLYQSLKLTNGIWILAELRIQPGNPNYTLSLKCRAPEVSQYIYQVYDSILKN
# [24] = yeast V-ATPase proton transport modulators, S. cerevisiae, pHLuorin, HTS validation (AID 504600; in the data active = response above about 15%;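 also: plate controls were DMSO for no effect and reference compound for full effect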); settings: S. cerevisiae pHLuorin cytosolic pH, at 10 µM, stronger effect = higher value
# [25] = tested on: anti-desmoglein-3 scFv antibody binding to human DSG3; assay: inhibitors of anti-DSG3 scFv binding to DSG3, pilot screen, biochemical, validation compound set, bead-based, flow cytometry (AID 588368;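 active = binding below the plate cutoff, the plate median minus 3 SD, with a reading above zero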;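 also: signal is the median channel fluorescence of bead-bound GFP antibody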); settings: Protein G beads, DSG3-Fc, scFv-GFP binding, at 10 µM, stronger effect = lower value
# [26] = inhibitors of fungal efflux pumps CDR1, CDR2, MDR1, pilot screen, validation compound set, multiplex, phenotypic (AID 588506;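 active = efflux inhibition above 0.42, the validation set average plus 4 SD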;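 also: Nile Red retained in cells so higher fluorescence means more efflux inhibition; 0 = negative control wells and 1 = enniatin B 25 µM full block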); settings: S. cerevisiae pump-expressing triplex, Nile Red efflux flow cytometry; at 10 µM; stronger effect = higher value; the pumps come from Candida albicans
# [27] = target: ATP-binding cassette sub-family B member 6 (Homo sapiens) (UniProt Q9NP58); assay: ABCB6 transporter inhibitors, pilot screen, K562-ABCB6 cells, flow cytometry, validation set (AID 588550;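 active = inhibition above the screen-wide mean plus 3 SD, about 51%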;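 also: 0% = DMSO wells and 100% = benzethonium chloride 70 µM positive control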); settings: K562-ABCB6 porphyrin accumulation, 1 h, at 10 µM, stronger effect = higher value
# ATP-binding cassette sub-family B member 6 (Homo sapiens), sequence (Q9NP58 whole entry, looked up): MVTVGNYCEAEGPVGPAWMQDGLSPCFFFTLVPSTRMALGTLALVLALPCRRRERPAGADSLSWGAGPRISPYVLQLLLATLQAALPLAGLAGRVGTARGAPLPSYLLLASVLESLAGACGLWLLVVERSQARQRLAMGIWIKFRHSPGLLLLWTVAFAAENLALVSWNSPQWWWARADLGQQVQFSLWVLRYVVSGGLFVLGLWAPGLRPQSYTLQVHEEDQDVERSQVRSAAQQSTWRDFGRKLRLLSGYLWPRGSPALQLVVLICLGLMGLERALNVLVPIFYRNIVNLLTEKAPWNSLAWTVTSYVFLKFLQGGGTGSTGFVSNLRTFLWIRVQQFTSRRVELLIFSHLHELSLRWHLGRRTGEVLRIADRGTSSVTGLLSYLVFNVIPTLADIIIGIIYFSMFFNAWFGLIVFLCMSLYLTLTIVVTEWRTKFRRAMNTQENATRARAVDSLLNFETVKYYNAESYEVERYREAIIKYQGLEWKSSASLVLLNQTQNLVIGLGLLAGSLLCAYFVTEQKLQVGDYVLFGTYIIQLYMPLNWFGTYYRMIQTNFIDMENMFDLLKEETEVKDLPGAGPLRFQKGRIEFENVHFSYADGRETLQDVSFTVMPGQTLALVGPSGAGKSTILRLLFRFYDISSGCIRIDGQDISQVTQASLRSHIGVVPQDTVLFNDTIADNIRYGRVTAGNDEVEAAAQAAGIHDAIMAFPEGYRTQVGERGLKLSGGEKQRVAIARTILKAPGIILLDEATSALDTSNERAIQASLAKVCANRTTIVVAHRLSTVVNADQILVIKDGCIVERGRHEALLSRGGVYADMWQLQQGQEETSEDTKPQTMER
# [28] = promoters of myeloid differentiation in arrested cells, primary screen, cell-based, GFP/MAC1 double positive, flow cytometry, validation set (AID 588685;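 active = differentiation response of at least 50%, scaled between solvent and reference control, from cells with both markers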;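 also: compound exposure lasts four days before antibody staining and flow analysis; 0% = DMSO wells and 100% = 5 µM fulvestrant positive control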); settings: ER-HoxA9 marrow cells, stronger effect = higher value, normalized: vehicle 0, fulvestrant 100
# [29] = measured here: daughter cell gate
# [30] = measured here: mother cell gate
# [31] = measured here: daughter cell gate response
# [32] = measured here: mother cell gate response
structure (smiles),measurement,setting,value
O=C(/C=C/c1ccc(Cl)c([N+](=O)[O-])c1)c1cccnc1,outcome,[1],inactive
same,"fluorescence, percent of control (lower = inhibition)",[2],30.5%
same,"GTP binding, percent of control",[3],73.5%
same,outcome,[4],inactive
same,"GTP binding signal, raw median fluorescence (lower = inhibition) (MCF (arbitrary fluorescence units))",[5],206
same,outcome,[6],inactive
same,GFP response vs DMSO,[7],91.5% (inactive)
same,GFP response vs DMSO,[7]; [29],89.7%
same,GFP response vs DMSO,[7]; [30],84.1%
same,GFP response relative to DMSO,[8],207% (active)
same,GFP response relative to DMSO,[8]; [31],192%
same,GFP response relative to DMSO,[8]; [32],215%
same,GFP response vs DMSO,[9],105% (inactive)
same,"GFP response, % of DMSO",[10],107% (inactive)
same,"GFP response, % of DMSO",[11],86% (inactive)
same,"GFP response, % of DMSO",[11]; [29],102%
same,"GFP response, % of DMSO",[11]; [30],72.8%
same,fluorescence change (kMESF span),[12],1.02 (inactive)
O=C(O)c1ccccc1OCCOc1ccccc1,outcome,[1],inactive
same,"fluorescence, percent of control (lower = inhibition)",[2],82.8%
same,"GTP binding, percent of control",[3],81.1%
same,outcome,[4],inactive
same,"GTP binding signal, raw median fluorescence (lower = inhibition) (MCF (arbitrary fluorescence units))",[5],297
same,outcome,[6],inactive
same,percent of DMSO control GFP,[13],93.4% (inactive)
same,GFP response vs DMSO,[14],98.8% (inactive)
same,percent response of DMSO control,[15],83.1% (inactive)
same,GFP response vs DMSO,[16],129% (inactive)
same,"GFP response, % of DMSO",[17],77.1% (inactive)
same,double positive events,[18],66%
same,vesicle binding response,[18],133% (inactive)
same,inhibition,[19],2.55% (inactive)
same,superoxide response (% of plate),[20],43.5% (active)
same,aptamer binding inhibition,[21],2% (inactive)
same,response,[22],32.2% (inactive)
same,inhibition,[23],52.1% (inactive)
same,response,[24],-1.15% (inactive)
same,binding (% of control),[25],96% (inactive)
same,efflux inhibition (fraction of control),[26],0.74 (active)
same,inhibition,[27],8% (inactive)
same,differentiation response,[28],34.6% (inactive)
COCCN1C(=O)/C(=C/c2ccc(N3CCCC3)cc2C)SC1=S,outcome,[1],inactive
same,"fluorescence, percent of control (lower = inhibition)",[2],77.8%
same,"GTP binding, percent of control",[3],104%
same,outcome,[4],inactive
same,"GTP binding signal, raw median fluorescence (lower = inhibition) (MCF (arbitrary fluorescence units))",[5],224
same,outcome,[6],inactive
same,GFP response vs DMSO,[7],99.6% (inactive)
same,GFP response vs DMSO,[7]; [29],99.1%
same,GFP response vs DMSO,[7]; [30],100%
same,GFP response relative to DMSO,[8],117% (inactive)
same,GFP response relative to DMSO,[8]; [31],117%
same,GFP response relative to DMSO,[8]; [32],116%
same,GFP response vs DMSO,[9],143% (inactive)
same,"GFP response, % of DMSO",[10],101% (inactive)
same,"GFP response, % of DMSO",[11],112% (inactive)
same,"GFP response, % of DMSO",[11]; [29],112%
same,"GFP response, % of DMSO",[11]; [30],112%
O=C(C#Cc1ccccc1)c1cccc([N+](=O)[O-])c1,outcome,[1],inactive
same,"fluorescence, percent of control (lower = inhibition)",[2],50.9% and 49.2%
same,"GTP binding, percent of control",[3],170% and 92.3%
same,outcome,[4],inactive
same,"GTP binding signal, raw median fluorescence (lower = inhibition) (MCF (arbitrary fluorescence units))",[5],92.8
same,outcome,[6],inactive
same,GFP response vs DMSO,[7],92.5% (inactive)
same,GFP response vs DMSO,[7]; [29],95.9%
same,GFP response vs DMSO,[7]; [30],85.9%
same,GFP response relative to DMSO,[8],182% (active)
same,GFP response relative to DMSO,[8]; [31],166%
same,GFP response relative to DMSO,[8]; [32],183%
same,GFP response vs DMSO,[9],121% (inactive)
same,"GFP response, % of DMSO",[10],112% (inactive)
same,"GFP response, % of DMSO",[11],105% (inactive)
same,"GFP response, % of DMSO",[11]; [29],110%
same,"GFP response, % of DMSO",[11]; [30],97.3%
CC(C)(C)C(=O)/C=c1\s/c(=C\c2ccc(-c3ccc([N+](=O)[O-])cc3)o2)c(=O)n1CC(=O)NC(N)=O,outcome,[1],inactive
same,"fluorescence, percent of control (lower = inhibition)",[2],99.6%
same,"GTP binding, percent of control",[3],141%
same,outcome,[4],inactive
same,"GTP binding signal, raw median fluorescence (lower = inhibition) (MCF (arbitrary fluorescence units))",[5],256
same,outcome,[6],inactive
same,GFP response vs DMSO,[7],101% (inactive)
same,GFP response vs DMSO,[7]; [29],101%
same,GFP response vs DMSO,[7]; [30],101%
same,GFP response relative to DMSO,[8],102% (inactive)
same,GFP response relative to DMSO,[8]; [31],99.7%
same,GFP response relative to DMSO,[8]; [32],103%
same,GFP response vs DMSO,[9],112% (inactive)
same,"GFP response, % of DMSO",[10],101% (inactive)
same,"GFP response, % of DMSO",[11],99.7% (inactive)
same,"GFP response, % of DMSO",[11]; [29],100%
same,"GFP response, % of DMSO",[11]; [30],98.7%
COCCn1c(=S)[nH]c2cc(C(=O)N3CCc4ccccc4C3)ccc2c1=O,outcome,[1],inactive
same,"fluorescence, percent of control (lower = inhibition)",[2],35.6%
same,"GTP binding, percent of control",[3],83.9%
same,outcome,[4],inactive
same,outcome,[6],inactive
